According to PubChem BioAssay AID678 (Vanderbilt High Throughput Screening Facility, 2007):
The campaign covered roughly 1,700 compounds. About 15 (0.9%) were called active.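 The calls were made as follows: active = fluorescence response below the plate's average for near-maximal glutamate wells, less 3 SD of those wells; inactive = the rest.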 Only a sample is shown.

Target: Metabotropic glutamate receptor 4 (Homo sapiens) (UniProt Q14833)
Experiment: mGluR4 calcium signal in M1 antagonist follow-up – cell-based, antagonist mode, secondary assay 1, M1 allosteric modulator project (AID 678);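 also: raw unnormalized fluorescence span taken in the window right after glutamate addition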
Conditions: CHO-mGluR4 calcium flux, Fluo-4 fluorescence, glutamate EC80; at 10 µM; active compounds read low

Fluorescence response (max-min), inactive:
CN(C)[C@@H]1C(=O)C(C(N)=O)=C(O)[C@@]2(O)C(=O)C3=C(O)c4c(O)ccc(Cl)c4[C@@H](O)[C@H]3C[C@@H]12 238
Cc1cccc(N2CCN(Cc3c(C)n(C)n(-c4ccccc4)c3=O)CC2)c1C 223
CCC1(C)Cc2c(sc3nc4n(c(=O)c23)CCCS4)CO1 (stereo not given) 249
O=C(NC1=NCCS1)c1ccc(Cl)s1 158
Cc1nc2ccccc2c2oc(C(=O)NCCCN3CCC(C)CC3)cc12 185
O=S(=O)(CCc1nc2ccccc2o1)c1ccc(Cl)cc1 249
CCOC(=O)C1=C(CC)Nc2ccccc2N=C1NC(=O)c1cccc(S(=O)(=O)N2CCCC2)c1 148
COc1ccc(CCn2c(=N)c(C(=O)NCc3ccco3)cc3c(=O)n4cccc(C)c4nc32)cc1 207
CCC(C(=O)OCCN(CC)CC)c1ccccc1 (stereo not given) 235
O=C(c1ccco1)N1CCN=C1SCc1cccc(Cl)c1 236
O=C1NC(Nc2nc3ccccc3s2)(C(F)(F)F)C(=O)N1C1CCCCC1 (stereo not given) 308
Cn1c(CCN2CCCCCC2)nc2cc(NC(=O)Nc3ccccc3)ccc21 225
CCOC(=O)c1c(-c2ccc(C)cc2C)csc1NC(=O)CSc1nnnn1C 167
CC(C)(C)n1nnnc1C(c1cccs1)N(Cc1cccnc1)CC1CCCO1 (stereo not given) 241
CCn1c(=N)n(CC(=O)c2cccc(OC)c2)c2ccccc21 268
O=C(C(NS(=O)(=O)c1cccc2nsnc12)c1ccccc1)N1CCN(c2ccccn2)CC1 (stereo not given) 228
C=CCn1c(=S)[nH]c2nc3c(cc2c1=O)COC(C)(C)C3 199
Cc1nc2c(-c3ccc(F)cc3)c(C)nn2c(C)c1CCC(=O)N1CCN(c2ccccn2)CC1 245
CN(C)CCOC(=O)C(c1ccccc1)C1(O)CCCC1 (stereo not given) 250
CCCCN(C)C(=O)c1ccc2c(c1)N(CC)C(=O)c1ccccc1S2(=O)=O 258
O=C(NCCCN1CCCCCC1)C1CC(=O)N(C2CCCC2)C1 (stereo not given) 241
CC1CCCC(C)N1CCCNC(=O)c1cc2c(=O)n(C)c3ccccc3c2n1C (stereo not given) 236
CCOc1ccccc1C(=O)NCCCn1ccnc1 200
O=S(=O)(c1ccc(OCC(O)CN2CCN(c3ccccc3Cl)CC2)cc1)N1CCOCC1 (stereo not given) 233
COc1cccc2sc(Nc3nc(C)c(C(C)=O)s3)nc12 200
CCC(C)(NC(=O)c1ccccn1)C(=O)NC1CCCCC1 (stereo not given) 237
COc1cccc(OCCOc2cccc(/C=N/n3cnnc3)c2)c1 210
CCOC(=O)N1CCN(C(=O)C2CCN(c3ncnc4c3sc3cccc(F)c34)CC2)CC1 221
Cc1ccccc1C(OCC(O)CN1CCCCC1CCO)c1ccccc1 (stereo not given) 188
N#CC(C(=O)c1ccc(S(=O)(=O)N2CCCCCC2)cc1)c1nc2ccccc2[nH]1 (stereo not given) 182
COc1ccc(S(=O)(=O)Nc2ccc3c(c2)OCO3)cc1Cl 202
CCOC(=O)C1CCN(Cc2coc3ccc(Cl)cc3c2=O)CC1 219
O=C(Cc1cccs1)N1CCCC(c2nc(-c3ccc(S(=O)(=O)N4CCCC4)cc3)no2)C1 (stereo not given) 213
CCOC(=O)c1[nH]c2ccc(OC)cc2c1NC(=O)CCN1CCN(Cc2ccccc2)CC1 230
CCOC(=O)N1CCN(CC(=O)Nc2cc(C)nn2-c2nc3ccccc3s2)CC1 255
COc1cc(Cl)c(C)cc1NC(=O)CSc1nnc(-c2ccco2)n1CC(C)C 252
CCC(=O)c1ccc(OCC(O)CN2CCN(c3cccc(C(F)(F)F)c3)CC2)cc1 (stereo not given) 252
O=C(NCC(F)(F)F)Nc1nnc(C(F)(F)F)s1 203
CSc1nnc2c(n1)OC(c1ccsc1)N(C(C)=O)c1ccccc1-2 (stereo not given) 247
CN1CCN(CC(=O)Nc2sc3c(c2C#N)CCC(C(C)(C)C)C3)CC1 (stereo not given) 231
Cc1ccc(-c2csc3nnc(SCC(=O)NCc4ccco4)n23)cc1 237
Cc1ccsc1-c1nc(CSCC(=O)NCCN2CCCC2)c(C)o1 246
CC1=Nn2c(nnc2-c2ccccc2)SC1 162
CCCCCOC(=O)NCCOC(=O)Nc1ccc(C(=O)OCC)cc1 170
CCOC(=O)N1CCN(C(=O)C2CCCN(c3ncnc4c3sc3cccc(F)c34)C2)CC1 (stereo not given) 165
c1ccc(-c2cc(-c3nnc4sc(-c5ccccn5)nn34)[nH]n2)cc1 215
CC1(C)Cc2c(sc3nc4n(c(=N)c23)CCCCC4)CO1 203
CCN(CCCCOC(=O)c1ccc(OC)c(OC)c1)C(C)Cc1ccc(OC)cc1 (stereo not given) 254
Cc1ccc(-c2noc(CCC(=O)Nc3ccccc3N3CCN(C)CC3)n2)cc1 218
COC(=O)c1ccc(NC(=O)CN(c2ccc(C)cc2)S(=O)(=O)c2c(C)n[nH]c2C)cc1 174
O=C(c1ccc(S(=O)(=O)N2CCOCC2)cc1)N1CCN(c2ccccc2)CC1 197
COc1ccc(-c2noc(CN(C)S(=O)(=O)c3ccc(C)cc3)n2)cc1 259
COc1ccc(-c2nnn(Cc3nc(N)nc(N4CCCCC4)n3)n2)cc1 348
CC1(C)CN=C(N2CCN(c3ncnc4sc5c(c34)CCCC5)CC2)S1 244
CC12CN(Cc3ccccc3)CC(C)(CN(Cc3ccccc3)C1)C2=NO 253
COCCN(C(=O)CCC(=O)Nc1ccccn1)C(C(=O)NCCC(C)C)c1ccc(OC)cc1 (stereo not given) 243
O=C(CCN1C(=O)COc2ccccc21)NCCCN1CCN(c2ccc(F)cc2)CC1 252
COCCn1c(SCC(=O)Nc2cc(Cl)ccc2OC)nc2c(c1=O)SC(C)C2 (stereo not given) 256
COc1cc(OC)c(C(=O)NC2CC(C)(C)NC(C)(C)C2)cc1OC 184
CN1CCN(c2ccc(NC(=O)COc3ccc(Cl)cc3Cl)cc2)CC1 245
O=C(C(c1ccccc1)c1ccccc1)N1CCN(CC(O)COc2ccccc2)CC1 (stereo not given) 172
C=CCSc1nc2ccccc2[nH]1 255
COC(CCN(C)C)(c1ccccc1)c1ccccc1 257
CCN1CCN(c2c(Cl)cccc2NC(=O)c2ccc(Br)o2)CC1 203
O=C(Nc1ccncc1)c1c(F)cccc1F 195
CCn1c(=O)cc(OCC(=O)NCCCN2CCN(c3cccc(Cl)c3)CC2)c2ccccc21 275
CCOC(=O)c1c(NC(=O)CSc2nnc(CN3CCOCC3)n2C)sc2c1CCCC2 212
COC(=O)c1ccc(C2C3=C(Nc4nnnn42)c2ccccc2OC3)cc1 (stereo not given) 256
CCC/C(O)=C1\C(=O)CC(C)(C)CC1=Nc1ccccc1OC 272
CCOC(=O)Nc1ccc2c(c1)N(C(=O)CN1CCN3CCCC3C1)c1ccccc1CC2 (stereo not given) 187
O=C(c1ccc(-n2cnnn2)cc1)N1CCN(C(c2ccccc2)c2ccccc2)CC1 242
CCOC(=O)N1CCN(S(=O)(=O)c2cc(Br)cc3c2N(C(=O)C2CC2)CC3)CC1 246
Cc1cc(C)n(-c2nc(SCC(=O)N3CCCC3)c3c4c(sc3n2)CCCC4)n1 193
CCCCN(CCCC)C(=O)CCS(=O)(=O)c1ccc2c(c1)n(C)c(=O)c(=O)n2C 272
C=C(C)Cn1c(N2CCCC2)nc2c1c(=O)[nH]c(=O)n2C 203
Cc1c(C)c2cc3c4c(oc3c(C)c2oc1=O)CCCC4 174
CCN1C(=O)/C(=C2\SC(N3CCCCC3)=NC2=O)c2ccccc21 235
CCCCOc1ccc(C(C)(O)CCN2CCOCC2)cc1 (stereo not given) 209
O=C(CCCN1C(=O)CSc2ncccc21)N1CCN(c2cccc(C(F)(F)F)c2)CC1 263
COc1ccccc1OCCOc1ccc(/C=N/n2cnnc2)cc1 239
